What was measured:
Type in all cases: functional
Plasmodium falciparum [1] = assay: GSK_TCMDC: Inhibition of Plasmodium falciparum 3D7 in whole red blood cells, using parasite LDH activity as an index of growth. Test compounds present at 2uM
Plasmodium falciparum [2] = assay: GSK_TCMDC: Inhibition of Plasmodium falciparum Dd2 in whole red blood cells, using parasite LDH activity as an index of growth. Test compounds present at 2uM
HepG2 = assay: GSK_TCMDC: Percent inhibition of human HepG2 cell line. Test compounds present at 10uM.

Structure (SMILES) | Inhibition (Plasmodium falciparum [1]) | Inhibition (Plasmodium falciparum [2]) | Inhibition (HepG2)
COc1ccccc1C1CN(Cc2coc3ccccc3c2=O)Cc2ccccc2O1 (configuration not stated) | 87% | 61% | 4%
Cc1cc(N2CCCC2)nc(Nc2ccc(NC(=O)c3ccco3)cc2)n1 | 100% | 43% | 23%
Cc1nnsc1C(=O)Nc1cccc(-c2ccc(-c3nc4ccccc4[nH]3)s2)c1 | 89% | 13% | 55%
CNC(=O)Cc1ccc(C(=O)Nc2cccc(-c3ccc(-c4nc5cccc(C)c5[nH]4)s3)c2)cc1 | 91% | 25% | 66%
c1ccc2c(CNc3ccnc(NCc4cccc5ccccc45)n3)cccc2c1 | 99% | 71% | 51%
CCN(C1CCCCC1)S(=O)(=O)c1ccc(OC)c(N2CCN(C(=O)C(Cl)(Cl)Cl)CC2)c1 | 100% | 85% | 0%
Cc1cccc(NC(c2cccs2)c2c(NC(=O)c3ccccc3)sc(C)c2C)n1 (configuration not stated) | 88% | 80% | 0%
O=C(O)C(F)(F)F.O=C1CCCN1CCCNCc1ccc(-c2cccc(-c3nc4ccccc4[nH]3)c2)cc1 | 96% | 0% | 19%
CC(=O)c1c(C)[nH]c(C(=O)Nc2ccc(-c3nc4ccc(C)cc4s3)cc2)c1C | 92% | 40% | 11%
COCC(C)n1c(SC(C)C(=O)Nc2cc([N+](=O)[O-])ccc2Cl)nc2ccccc2c1=O (configuration not stated) | 95% | 94% | 0%
COc1ccc(Cl)cc1N1CCN(CCCNC(=O)c2ccc(-c3nc4ccc(C(F)(F)F)cc4[nH]3)c(C)c2)CC1 | 95% | 14% | 6%
COc1ccc(C2c3cc(OC)c(OC)cc3C(=NO)C2C)cc1OC (configuration not stated) | 90% | 6% | 20%
CN1C(=C2SC(=Nc3ccc4ncccc4c3)N(Cc3ccccc3)C2=O)Sc2ccc(Cl)cc21 | 99% | 75% | 4%
Cc1cc(N)c2cc(NC(=O)c3cc4ccccc4s3)ccc2n1 | 100% | 99% | 100%
CC(CN(C)C)Oc1ccc2nc(-c3cccc(OCc4ccccc4)c3)[nH]c2c1C#N (configuration not stated) | 100% | 94% | 57%
O=C(NCCCN1CCC(N2CCCCC2)CC1)C1=Cc2cc(Br)ccc2OC1 | 100% | 19% | 26%
CC(CN1CCN(C)CC1)C(=O)Nc1cccc(-c2ccc(-c3nc4ccccc4[nH]3)s2)c1 (configuration not stated) | 97% | 59% | 2%
Cc1ccccc1Nc1nc(NCCCO)c2ccccc2n1.Cl | 83% | 50% | 0%
COc1ccc2nccc([C@@H](O)CN3CCC(NC(=O)C(c4cc5ccccc5o4)N4CCN(Cc5ccccc5)CC4)CC3)c2c1 (some centres not stated) | 91% | 75% | 30%
Cc1onc(-c2ccccc2)c1-c1nc(NCCC(c2ccccc2)c2ccccc2)no1 | 100% | 78% | 0%

Structure (SMILES) | Inhibition (Plasmodium falciparum [1]) | Inhibition (Plasmodium falciparum [2]) | Inhibition (HepG2)
N#Cc1cccc(NC(=O)c2ccc(S(=O)(=O)NCC3CCCN3CC3CCCCC3)cc2)c1.O=C(O)C(F)(F)F (configuration not stated) | 88% | 18% | 25%
CN(C)CCNC(=O)c1ccc2c(c1)ncn2-c1cc(OCc2ccccc2C(F)(F)F)c(C(N)=O)s1.CN(C)CCNC(=O)c1ccc2ncn(-c3cc(OCc4ccccc4C(F)(F)F)c(C(N)=O)s3)c2c1 | 90% | 8% | 0%
COc1ccccc1N1CCN(Cc2c(O)ccc3cc(Br)ccc23)CC1 | 89% | 75% | 8%
CCN(CCNC(=O)C1CCN(c2cc(-c3cccc(C)c3)ncn2)CC1)Cc1ccccc1 | 83% | 72% | 24%
CC1(C)NC(N)=NC(=N)N1OCc1ccc2ccccc2c1CON1C(=N)N=C(N)NC1(C)C | 96% | 12% | 8%
OC(CNCc1cccc(Oc2ccc(Cl)cc2)c1)c1cc(C(F)(F)F)cc(C(F)(F)F)c1 (configuration not stated) | 99% | 100% | 0%
COc1ccc(-c2csc(N(CCCN(C)C)C(=O)c3cc4c(C)nn(-c5ccccc5)c4s3)n2)cc1.Cl | 100% | 16% | 100%
Cc1cc(N[C@@H](Cc2ccccc2)C(=O)NCCOc2ccccc2)nc(NCCc2ccccc2)n1.O=C(O)C(F)(F)F | 100% | 68% | 12%
CCc1cn2c3c(cc(C(=O)N[C@@H](Cc4cccc(F)c4)[C@H](O)CNC4CC4)cc13)N(C)S(=O)(=O)CC2.O=CO | 98% | 98% | 2%
COc1cc2c(cc1NS(=O)(=O)c1ccc(OCc3ccc(Br)cc3)cc1)CCN(C1CCC1)CC2.Cl | 94% | 30% | 36%
COc1cc(Nc2nccc(-c3c(-c4cccc(NC(=O)c5c(F)cccc5F)c4)nn4ncccc34)n2)cc(OC)c1OC | 98% | 97% | 96%
CCCN(CCC)C(=O)c1cc(-c2cccc(C)c2)nc2ccccc12 | 86% | 59% | 17%
Br.CC(CON1C(N)=NC(N)=NC1(C)C)c1ccc(Cl)cc1Cl (configuration not stated) | 97% | 95% | 64%
Br.Oc1cccc(CCNCCCCCCNCCc2ccc(Cl)cc2)c1 | 96% | 0% | 23%
CC(C)N(Cc1ccc(-c2ccc(C(F)(F)F)cc2)cc1)C(=O)Cn1c(SCc2cccc(F)c2F)cc(=O)c2cc(CN3CCCCC3)ccc21.Cl | 100% | 59% | 97%
COc1ccc2nccc([C@@H](O)CN3CCC(NCCOc4cc(F)cc(F)c4)CC3)c2c1.O=C(O)C(=O)O | 100% | 86% | 10%
CS(=O)(=O)CCNCc1cc(-c2cc3ncnc(Nc4ccc(OCc5cccc(F)c5)c(Cl)c4)c3s2)cs1 | 99% | 48% | 8%
CCC[C@@H]([C@@H](CC1CCCCC1)C(=O)N[C@H](C(=O)Nc1nccs1)[C@H](C)O)N(O)C=O | 99% | 75% | 0%
Cc1ccc(O)c(CN2CCCC(COC(c3ccc(F)cc3)c3ccc(F)cc3)C2)c1 (configuration not stated) | 98% | 98% | 19%
COc1ccc(-c2ccc(CNCc3ccsc3)cc2)cc1S(=O)(=O)NCCN1CCCC1.O=C(O)C(F)(F)F | 94% | 30% | 22%

Structure (SMILES) | Inhibition (Plasmodium falciparum [1]) | Inhibition (Plasmodium falciparum [2]) | Inhibition (HepG2)
O=C(Nc1cc(C(F)(F)F)cc(C(F)(F)F)c1)Nc1cc(C(F)(F)F)cc(C(F)(F)F)c1 | 97% | 100% | 5%
Cc1ccc(Nc2nccc(Nc3ccc4c(c3)nc(Nc3cc(C(C)(C)C)on3)n4C)n2)cc1S(C)(=O)=O | 100% | 99% | 30%
COc1cc(C(=O)NC2CCN(Cc3ccccc3)CC2)ccc1-c1cc2cc(Cl)c(Cl)cc2[nH]1.O=C(O)C(F)(F)F | 100% | 100% | 33%
Br.CCCC1N=C(N)N=C(N)N1c1ccc(OC)cc1 (configuration not stated) | 96% | 4% | 0%
C[C@H](CNc1ccnc(Nc2ccc3[nH]c(=O)[nH]c3c2)n1)c1ccccc1.O=CO | 100% | 0% | 61%
O=C(N[C@H]1CCN(Cc2ccc(OCCN3CCNCC3)c3ccccc23)C1)c1ccc(Cl)c(Cl)c1.O=C(O)C(F)(F)F | 100% | 99% | 53%
CN(C)c1ccc(-c2cscc2C(=O)NC2CCCN(Cc3cccnc3)C2)cc1.O=C(O)C(F)(F)F (configuration not stated) | 89% | 70% | 5%
CC(Cc1ccc(NC(=O)c2ccc(NCCc3ccccc3)cc2)cc1)NCCc1cccc(Cl)c1.Cl (configuration not stated) | 92% | 1% | 25%
CS(=O)(=O)Cc1ccc(Nc2nccc(-c3c(-c4cccc(NC(=O)c5c(F)cccc5F)c4)nn4ccccc34)n2)cc1 | 99% | 75% | 78%
O=C(NCCCCN1CCN(c2cccc3ccccc23)CC1)c1ccc(NC(=O)c2ccc(Cl)cc2)cc1 | 100% | 64% | 38%
CCN(CC)CCN(Cc1ccc(-c2ccc(C(F)(F)F)cc2)cc1)C(=O)Cn1c(CCc2ccc(F)cc2)nc(=O)c2ccccc21.O=C(O)C(O)C(O)C(=O)O | 97% | 58% | 42%
COc1ccc(NC(=O)c2c(NC(=O)c3cccs3)sc3c2CCCC3)cc1 | 97% | 4% | 4%
COc1cc2c(cc1OCCN1CCC(N3CCCCC3)CC1)N(C(=O)/C=C/c1ccccc1Cl)CC2 | 100% | 41% | 36%
COc1cc2[nH]c(-c3ccc(O)cc3)c(C)c(=O)c2c(OC)c1OC | 100% | 94% | 1%
CC(C)CCn1c(Sc2ccc(C#N)c([N+](=O)[O-])c2)nnc1-c1cccc(Cl)c1 | 96% | 82% | 33%
FC(F)(F)c1ccc(-c2ccc(CNC3CCN(CCN4CCOCC4)CC3)cc2)cc1 | 100% | 74% | 44%
COc1cccc2c(N/N=C/c3cccc([N+](=O)[O-])c3)ccnc12 | 100% | 47% | 12%
CCCOc1cccc(C(=O)N[C@@H](Cc2ccccc2)[C@H](O)CNCc2cccc(OC)c2)c1 | 100% | 18% | 14%
CCN(CC)CCNC(=O)c1ccc(NC(=O)c2ccc(-c3cc(NC(=O)CC4CCCC4)ccc3C)cc2)cc1 | 99% | 95% | 12%

— ChEMBL document CHEMBL1157539, “Thousands of chemical starting points for antimalarial lead identification” (Nature, 2010)
